# A selection: hits, their analogues and other compounds. The true share with any hit is near 5.1%.
# HEK293 cAMP cs: qHTS Assay for Agonists of the Thyroid Stimulating Hormone Receptor: Activators of Intracellular cAMP Concentrations in Parental HEK 293; parental HEK293 CNG cAMP sensor, membrane potential fluorescence; Potency, µM (series often up to 57.1 µM), for inactives: at the top dose activation, most hits filed as activators; actives 2.5% (n = 73,000); AID 938, 2007; further: % of control where 0% means no effect; nearly all actives have a fitted effect of over 55% in size
#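 Counterscreen for endogenous-receptor signalling: CNG-channel HEK 293 cells report cAMP rise by membrane depolarization. After 60 min dye equilibration with 100 uM RO 20-1724, compounds incubated 30 min before bottom-read fluorescence at 590 nm.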
# DNA Pol III inh: qHTS Assay for Inhibitors of DNA Polymerase III Holoenzyme System; reconstituted DNA polymerase III holoenzyme replication, biochemical; Potency, µM (doses to about 57.1 µM), for the others: at the highest dose activity change, negative = inhibition; actives 0.25% (n = 71,000); AID 603, 2007; further: on the % scale 0 is the no-effect control and ±100 the full control effect
#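 Reconstituted *E. coli* holoenzyme (0.35 nM Pol III, 1 nM beta, 154 nM SSB, 2 nM primase) was preincubated with compound for 15 min at RT. Synthesis on 1.4 nM ssM13Gori ran 35 min, then was stopped with PicoGreen/EDTA and read as dsDNA fluorescence.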
# Hsp90 Hop PPI: qHTS Assay for Disrupters of an Hsp90 Co-Chaperone Interaction; actives 0.44% (n = 71,000); AlphaScreen TPR2A-His6 binding biotin-Hsp90 C-terminal peptide; AID 595, 2007; Hsp90 C-terminal peptide / TPR2A (Hop) interaction, human; Potency, µM (top dose mostly 57 µM), without a hit: top-dose activity change, negative = inhibition; active means well fitted curve in either direction with a large enough effect; inconclusive means small, poorly fitted or top-dose-only effect, or another doubt; further: on the % scale 0 is the no-effect control and ±100 the full control effect
# Tau fil binding: qHTS Assay for Tau Filament Binding; Microtubule-associated protein tau (Homo sapiens), P10636; recombinant tau filaments, thioflavin S fluorescence, 15 h; filaments grown with octadecylsulfate alongside compound; Potency, µM (series often up to 57.1 µM), for the others: top-dose activity change, negative = inhibition; actives 2% (n = 71,000);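 further: on the % scale 0 is the no-effect control and ±100 the full control effect; actives lower thioflavin S fluorescence by blocking filaments or displacing dye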
#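 Read-out: ThS fluorescence, 450 nm excitation/510 nm emission; lower signal marks blocked filament formation or displaced dye. Tau at 1 uM with 30 uM ODS, 10 uM ThS, 5 mM DTT, 100 mM NaCl, 10 mM HEPES pH 7.4; 15 h, 37 C.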
# TSHR ag: qHTS Assay for Agonists of the Thyroid Stimulating Hormone Receptor; Thyrotropin receptor (Homo sapiens), P16473; HEK293-CNG-TSHR cells (CNG channel as cAMP sensor), membrane potential dye, cAMP; Potency, µM (top dose mostly 57.1 µM), for inactives: at the top dose activation, usual class: activators; actives 0.48% (n = 73,000); AID 926, 2007; active means well fitted activation curve with a large enough effect in the main read-out, with a control signal flat, not every such curve was filed as active; inconclusive means small, poorly fitted or top-dose-only effect, or a change in a side signal; inactive means no such curve, though single readings can be large or run the other way; % of control where 0% means no effect;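 further: the control signal comes from parental cells without the receptor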
# Target sequence (P16473 whole entry, looked up): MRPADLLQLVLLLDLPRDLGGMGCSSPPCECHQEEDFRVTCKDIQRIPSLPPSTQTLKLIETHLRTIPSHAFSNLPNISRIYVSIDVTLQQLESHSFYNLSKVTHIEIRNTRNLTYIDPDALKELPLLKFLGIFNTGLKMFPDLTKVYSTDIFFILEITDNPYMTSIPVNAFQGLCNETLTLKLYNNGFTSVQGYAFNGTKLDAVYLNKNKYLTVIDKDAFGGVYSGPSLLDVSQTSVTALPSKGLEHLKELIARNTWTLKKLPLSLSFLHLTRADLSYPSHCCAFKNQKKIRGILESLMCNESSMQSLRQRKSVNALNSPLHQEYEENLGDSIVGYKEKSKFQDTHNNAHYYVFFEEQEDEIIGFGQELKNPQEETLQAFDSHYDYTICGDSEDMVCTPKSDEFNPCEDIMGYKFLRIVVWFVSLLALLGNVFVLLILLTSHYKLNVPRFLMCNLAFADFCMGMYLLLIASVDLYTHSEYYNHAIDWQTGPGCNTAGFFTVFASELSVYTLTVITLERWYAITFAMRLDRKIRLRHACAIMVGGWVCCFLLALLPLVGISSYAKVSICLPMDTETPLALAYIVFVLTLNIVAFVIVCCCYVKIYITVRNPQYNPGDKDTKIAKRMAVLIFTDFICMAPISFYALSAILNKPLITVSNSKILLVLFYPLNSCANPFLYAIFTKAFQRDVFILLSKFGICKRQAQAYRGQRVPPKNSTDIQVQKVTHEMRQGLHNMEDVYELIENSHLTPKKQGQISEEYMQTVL
#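 HEK 293 cells stably expressing TSHR and a modified CNG channel, with CNG-only parental cells as counterscreen, were preloaded 60 min at room temperature with membrane potential dye containing 100 uM RO 20-1724. Compound exposure was 30 min, and depolarization was read as fluorescence at 590 nm.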
# An asterisk follows results filed as active; i = inactive; ? = inconclusive; . = no result shown; [ ] = another dose, or the depositor's remark. Unless noted, the call rests on the fitted dose curve; in most records, active means well fitted curve in the direction sought with a large enough effect; inconclusive means small, poorly fitted or top-dose-only effect, or another doubt; inactive means no such curve, though single readings can be large; an effect the other way counts as inactive or inconclusive. Potency means the concentration at half of the fitted maximal effect.
SMILES,HEK293 cAMP cs,DNA Pol III inh,Hsp90 Hop PPI,Tau fil binding,TSHR ag
COc1ncc2nc(-c3ccccc3)c(=O)n(CCC#N)c2n1,-3%,-8%,-7%,-8%,-8%
O=C(Nc1ccc(N2CCCC2)cc1)c1ccc(Br)o1,-11%[11.4 µM],-16%[11.4 µM],?,3.2µM*,1%[11.4 µM]
CC(C)CCN1CCc2nc(-c3ccccc3)c3c(c2C1)COC(C)C3 (stereo not drawn),1%[11.4 µM],.,.,.,-5%[11.4 µM]
COc1ccccc1-c1nc(C#N)c(N2CCN(c3cccc(Cl)c3)CC2)o1,?,5%,-5%,6%,?
NCCC[C@@H](CC(=O)N[C@@H]1CCCC[C@H]1C(=O)N[C@H](CC(=O)N[C@@H](CCC(=O)O)CC(=O)O)Cc1ccccc1)NC(=O)C[C@H](CO)NC(=O)[C@@H]1CNCC[C@H]1N,12%,-4%,-15%,-1%,.
c1ccc2c(c1)[nH]c1nc(SCCN3CCOCC3)nnc12,-1%,-1%,-3%,-19%,-16%
O=C(Oc1ccccc1)N1CCC[C@@]2(CCN(c3ccncc3)C2)C1,?,0%,-3%,15%,?
CCOC(=O)c1ccc(NC(=O)c2cc3ccccc3o2)cc1,25µM*,3%,7%,51%,?
Brc1ccc2[nH]c3nc(SCCN4CCOCC4)nnc3c2c1,-7%,-1%,-3%,13µM*,-2%[11.4 µM]
COc1ccccc1-c1noc(-c2ccncc2)n1,8%,0%,-3%,-18%,3%
COCC(C)OC(=O)C(C#N)c1nc2ccccc2nc1N1CCN(Cc2ccccc2)CC1 (stereo not drawn),-33%,-3%,-7%,3.2µM*,?
CN1CCCC[C@@H]1CCN1c2ccccc2Sc2ccc(S(C)=O)cc21 (stereo partly drawn),?,-11%[11.4 µM],-3%[11 µM],4%[11.4 µM],?
COc1ccc(-n2nc(C(=O)Nc3ccc4c(c3)OCO4)c3ccccc3c2=O)cc1,16µM*,1%,-1%,-4%,?
N#CC1=C(N)SC2(CCCCC2)SC1c1ccccc1 (stereo not drawn),0%,7%,-2%,20µM*,2%
CCC(=O)OCC(=O)[C@@]1(OC(=O)CC)[C@H](C)C[C@@H]2[C@H]3CCC4=CC(=O)C=C[C@]4(C)[C@]3(Cl)[C@@H](O)C[C@@]21C,18%[25.6 µM],-3%[25.6 µM],-5%[26 µM],2%[25.6 µM],24%[25.6 µM]
CN(C)C(=O)c1ccc(-c2nc(N(C)C)c3ccccc3n2)cc1,-16%,1%,?,-19%,6%
COCCn1c(=O)cnc2cnc(N3CCN(C)CC3)nc21,7%,-5%,1%,8%,0%
CCN1CCN(C(=O)c2nn(-c3ccc(OC)cc3)c(=O)c3c2c2ccccc2n3C)CC1,?,-5%,-4%,4%,?
Cc1cc2cc(CNC(=O)c3cc4ccccc4o3)ccc2n1C,4%,0%,?,16µM*,-5%
Cc1c(N2C(=O)c3ccc4c5c(ccc(c35)C2=O)CC4)c(=O)n(-c2ccccc2)n1C,-7%,25µM*,-9%,16µM*,-4%
Cc1sc(NC(=O)CSc2nnc(COc3ccccc3)n2C)c(C#N)c1C,6.3µM*,-2%,-1%,194%,?
O=C1C2C3C=CC(C3)C2C(=O)N1c1ccncc1 (stereo not drawn),-1%,1%,-2%,-8%,-8%
Cc1nn(C)c(C)c1N=Cc1c(O)ccc2ccccc12,-7%,-2%,-8%,?,-8%
CCc1cccc2c1NC(=O)[C@]21[C@@H]2C(=O)N(Cc3ccccc3)C(=O)[C@@H]2[C@@H]2CCCN21,-13%,-2%,-11%,25µM*,-12%
CN(C)Cc1ccccc1-c1nc(N(C)Cc2ccco2)c2ccccc2n1,13µM*,-9%,-5%,24%,?
SMILES,HEK293 cAMP cs,DNA Pol III inh,Hsp90 Hop PPI,Tau fil binding,TSHR ag
COc1ccc(-c2nnc(SCc3nnc(-c4ccccc4)o3)n2-c2ccccc2)cc1,10%[11.4 µM],-8%[11.4 µM],-10%[11 µM],i[11.4 µM],19%[11.4 µM]
COc1ccc(-c2nnc3sc(CN4C(=O)c5ccccc5C4=O)nn23)cc1,12%,3%,-8%,14%,16µM*
COc1cccc(NC(=O)c2oc3ccccc3c2NC(=O)C(C)(C)C)c1,1µM*,-10%,14%,-7%,?
CN(c1ccccc1)C(c1ccc(F)cc1)c1nnnn1C1CCCC1 (stereo not drawn),13µM*,1%,?,-2%,?
COc1ccc(Cc2nnc3n2N=C(c2cc4ccccc4o2)CS3)cc1OC,25µM*,-2%,-3%,32µM*,?
CN1CCN(c2ncc3nc(-c4ccc(Cl)cc4)c(=O)n(CCC#N)c3n2)CC1,?,-8%,8%,3.2µM*,?
CC(=O)c1ccc(OC2C=CC(C#Cc3ccc(Br)cc3)OC2CO)cc1 (stereo not drawn),11%[11.4 µM],.,.,.,5%[11.4 µM]
C[N+]1(CCC(=O)c2ccco2)CC2CCC(CC2)C1 (stereo not drawn),1%[11.4 µM],-4%[11.4 µM],-4%[11 µM],13%[11.4 µM],6%[11.4 µM]
COc1ccc(NC(=O)Cn2nnc(-c3ccccc3NC(=O)c3cccs3)n2)cc1,2%,1%,-1%,56%,25µM*
O=C(CCn1c(=O)sc2ccccc21)NCc1ccc2c(c1)OCO2,4%,-3%,3%,3%,0%
CCOCCCNC(=O)c1cc2c(=O)n3cccc(C)c3nc2n1C,6%,-4%,0%,35%,-1%
Cc1nc2scc(-c3cccs3)c2c(=O)n1-n1cccc1,32µM*,-1%,-5%,10%,?
Cc1ccc(-c2nc3ncccn3c2NC2CCCC2)o1,?,0%,-12%,13µM*,?
CCS(=O)(=O)Nc1c(C(=O)O)[nH]c2ccccc12,-9%,-6%,-9%,20µM*,-5%
N[C@@H](Cc1[nH]nc2ccccc12)C(=O)O,14%[11.4 µM],-7%[11.4 µM],-11%[11 µM],10%[11.4 µM],3%[11.4 µM]
Brc1cccc(-c2nnc(-c3ccccc3)o2)c1,?,-2%,14%,66%,?
CC(CC(=O)O)(CC(=O)O)c1ccccc1,3%[11.4 µM],-7%[11.4 µM],-5%[11 µM],1%[11.4 µM],0%[11.4 µM]
CCc1ccc(-c2nnn(CCC(=O)OC)n2)cc1,7.9µM*,-6%,10%,-8%,?
O=C(c1csc2c1CCCC2)n1cccn1,6%,.,.,.,32µM*
COCCOc1ccc(C(F)(F)F)cc1Nc1nc2ccccc2o1,-13%,-8%,?,48%,13µM*
Cc1sc2ncnc(SCC#N)c2c1C,5%,-6%,-2%,-23%,-1%
O=C(O)CCC(=O)c1ccc2c(c1)OCCO2,20µM*,-6%,1%,-6%,?
N#Cc1c(/N=C/c2ccco2)sc2c1CCC2,-7%,-10%,-8%,16µM*,-2%
CCCN(CCC)C[C@@H]1CCCCN1CCNC(=O)N1c2ccccc2C(=O)Nc2cccnc21,15%,-2%,-4%,40µM*,5%
COc1ccc(N2CCN(c3nc(NCCO)nc(N4CCOCC4)n3)CC2)cc1,-4%,-2%,-7%,-14%,6%
CCN(CC)c1ccc(/C=N/NC(=O)c2ccc(O)cc2)cc1,-34%,.,.,.,?

# Source: PubChem (National Center for Advancing Translational Sciences (NCATS))
